# Measured values reported in PubChem BioAssay AID2284426 (EPA ToxCast).
# The source made the active and inactive calls. The calls were made as follows: active = hit-call score of the fitted dose curve at least 0.9, where 1 is the maximum; inactive = score below 0.9.
# Assay: CCTE_Deisenroth_DEVTOX-GLR_Ecto_CellCount: Viability Assessment in CCTE's DevTox GLR-Ecto Assay, Deisenroth Lab
# Protocol: CCTE_Deisenroth_DEVTOX-GLR_Ecto assay is a cell-based, multiplex-readout assay that uses RUES2-GLR, a human pluripotent cell line, with measurements taken at 48 hours after chemical dosing in a 384-well microplateCCTE_Deisenroth_DEVTOX-GLR_Ecto_CellCount is 1 of 4 assay components calculated from the CCTE_Deisenroth_DEVTOX-GLR_Ecto assay and it measures cell count. Using fluorescent nuclei staining, gain-of-signal activity can be used to understand changes in cell viability with fluorescent microscopy. It is designed to make measurements of nuclei counts as a surrogate for cell number, as detected with optical fluorescence microscopy by Perkin Elmer Harmony nuclei detection algorithm. To generalize the intended target to other relatable targets, this assay component is annotated to the cell cycle intended target family, where the subfamily is cytotoxicity.Data from the assay component CCTE_Deisenroth_DEVTOX-GLR_Ecto_CellCount was analyzed as 1 assay endpoint. The endpoint the percent change in the cell count relative to the 0.2% DMSO control in the CCTE_Deisenroth_DEVTOX-GLR_Ecto assay. Furthermore, this assay endpoint can be referred to as a […] readout, because this assay has produced multiple assay endpoints where this one serves as a measure of cytotoxicity.
# All assay protocols are aligned to the DevTox GLR-Endo assay workflow. Cells are seeded into 384-well microplates for 24 hours prior to initiating differentiation in defined media for a total duration of 48 hours. A total of two chemical exposures are administered in 24-hour intervals during the 48-hour differentiation period. At the assay termination point, cells are fixed and stained with a fluorescent dye demarcating the nucleus. High-content imaging is used to acquire brightfield and fluorescent channel images across 5 fields per well. Cell identification and mean biomarker fluorescence intensities are calculated with image analysis software to determine the total cell counts for viability assessment and the biomarker expression frequency for each lineage-dependent assay. A typical experimental design tests a 10-point concentration series (1 nM - 200 uM) for 28 compounds in single technical replicate. Assay plate controls include non-differentiated pluripotent cells (baseline control), lineage-specific differentiated cells (differentiation control), and DMSO solvent exposed differentiated cells (solvent control). Experiments typically comprise a minimum of four experimental replicates (n=4).
Structure (SMILES),outcome,AC50
CC(C)(c1ccc(O)cc1)c1ccc(O)cc1,inactive,
CC/C(=C(/CC)c1ccc(O)cc1)c1ccc(O)cc1,inactive,
O=C1CCC(N2C(=O)c3ccccc3C2=O)C(=O)N1 (stereo unspecified),inactive,
CN(Cc1cnc2nc(N)nc(N)c2n1)c1ccc(C(=O)N[C@@H](CCC(=O)O)C(=O)O)cc1,inactive,
CS(=O)(=O)OCCCCOS(C)(=O)=O,,20400 nM (active)
CC1=C(/C=C/C(C)=C/C=C/C(C)=C/C(=O)O)C(C)(C)CCC1,,24.2 nM (active)
CCCC(CCC)C(=O)O,inactive,
CC(=O)Nc1ccc(O)cc1,inactive,
O=c1[nH]cc(F)c(=O)[nH]1,,3870 nM (active)
CC1(C)S[C@@H]2[C@H](NC(=O)Cc3ccccc3)C(=O)N2[C@H]1C(=O)O,inactive,
Nc1cccc2c1C(=O)N(C1CCC(=O)NC1=O)C2=O (stereo unspecified),inactive,
O=C1NS(=O)(=O)c2ccccc21,inactive,
O=C1NC(=O)C(c2ccccc2)(c2ccccc2)N1,inactive,
CCN(CC)CCNC(=O)c1c(C)[nH]c(/C=C2\C(=O)Nc3ccc(F)cc32)c1C,,1250 nM (active)
Nc1nc2ncc(CNc3ccc(C(=O)N[C@@H](CCC(=O)O)C(=O)O)cc3)nc2c(=O)[nH]1,inactive,
CC1=C(/C=C/C(C)=C/C=C/C(C)=C\C(=O)O)C(C)(C)CCC1,,460 nM (active)
